Assay outcomes as filed in PubChem.
A selection: hits, their analogues and other compounds. The true share with any hit is near 4.1%.
MEKK2 WT-MEK5 – modulators of MEK5 binding to wildtype MEKK2, primary screen, biochemical, multiplex bead flow cytometry, Alexa488-MEK5; Mitogen-activated protein kinase kinase kinase 2 (Homo sapiens), Q9Y2U5; Alexa488-MEK5 binding to MEKK2 WT; actives lie on both sides; binding response (% of control), % at 10 µM; 290,000 tested, 1.1% active; AID 1531, 2009; in the data active means binding response below about 67% or above about 130%
CHT PAM – CHT positive allosteric modulators, primary screen, cell-based, membrane potential dye, choline EC20 | 310,000 tested, 0.49% active | AID 488977, 2010 | CHT-expressing cells; active compounds read high; LV-AA mutant CHT in HEK293 cells | High affinity choline transporter 1 (Homo sapiens), Q9GZV3 | B-score at 10 µM;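 active means initial fluorescence not abnormally high and integrated response B-score, plate-corrected, over 3 SD above library mean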
Target sequence (Q9GZV3 whole entry, looked up): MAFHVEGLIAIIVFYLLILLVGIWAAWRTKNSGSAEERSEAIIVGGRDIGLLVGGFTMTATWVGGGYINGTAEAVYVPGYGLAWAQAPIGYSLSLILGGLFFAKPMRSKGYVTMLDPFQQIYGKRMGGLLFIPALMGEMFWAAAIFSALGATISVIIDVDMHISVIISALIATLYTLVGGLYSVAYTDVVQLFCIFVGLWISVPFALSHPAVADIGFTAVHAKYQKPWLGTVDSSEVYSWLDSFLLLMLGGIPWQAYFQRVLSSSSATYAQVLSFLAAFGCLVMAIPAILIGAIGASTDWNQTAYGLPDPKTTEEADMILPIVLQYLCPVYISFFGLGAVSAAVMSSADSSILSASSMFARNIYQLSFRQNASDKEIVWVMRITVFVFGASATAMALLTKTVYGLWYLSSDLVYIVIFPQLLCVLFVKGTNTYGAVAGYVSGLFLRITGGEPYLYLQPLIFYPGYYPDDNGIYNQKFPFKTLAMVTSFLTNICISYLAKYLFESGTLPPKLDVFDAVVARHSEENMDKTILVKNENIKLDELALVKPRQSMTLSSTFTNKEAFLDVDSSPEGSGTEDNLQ
CHT inh – inhibitors of human choline transporter CHT; CHT-expressing cells, membrane potential dye, choline response; active compounds read low; B-score at 10 µM; 310,000 tested, 0.86% active;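 active means B-score over 3 SD under the library average, and starting fluorescence ratio not unusually high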;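 further: choline stimulus applied at its EC90 after an EC20 pre-addition; B-score computed on integrated fluorescence ratio after choline addition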
MEKK2 mut-MEK5 – MEK5 binding signal on mutant MEKK2 PB1, primary screen, biochemical, multiplex bead flow cytometry, Alexa488-MEK5; percent response, % at 10 µM; 290,000 tested, 0.35% active; Alexa488-MEK5 binding to MEKK2 mutant; in the data active means percent response above about 24%, passing the limit was not always enough
MEKK3 PB1 HTS – modulators of MEKK3-MEK5 PB1 binding, primary screen, biochemical, wildtype MEKK3, multiplex bead flow cytometry, Alexa488-MEK5. 290,000 tested, 1.4% active. AID 1529, 2009. binding response (% of control), % at 10 µM. bead-based flow cytometry, Alexa488-MEK5 binding to MEKK3; actives lie on both sides; 0 = blocked by unlabeled MEK5, 100 = vehicle;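 active means binding response more than 3 SD above or below the average of its plate-row segment, actives on both sides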;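 further: Alexa488 bead fluorescence after subtracting the streptavidin-only scavenger bead signal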
Mot1-301 SUMO – yeast Mot1-301 growth rescue at high temperature, primary screen, SUMOylation pathway inhibitor project, S. cerevisiae, ATP luminescence, 38.5C. S. cerevisiae Mot1-301 growth rescue; percent above DMSO median, 100 means doubled. growth rescue, % at 18.8 µM. 320,000 tested, 1% active. AID 2716, 2010;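 active means every valid replicate shows activation above 250% relative to neutral control wells; inactive means the rest, any valid replicate at or below 250%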;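 further: OY570 slx delta 5 strain wells were the positive control but not used for scaling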
MEKK2wt confirm – modulators of MEK5 binding to wildtype MEKK2, confirmation, biochemical, single concentration, multiplex bead flow cytometry; shares compounds with MEKK3 PB1 HTS; Alexa488-MEK5 binding to MEKK2 WT; actives lie on both sides; binding response (% of control), % at 10 µM; 5,900 tested, 2.4% active; AID 1892, 2009; in the data active means binding response below about 16% or above about 210%; inactive means in between
MEKK2mut confirm – mutant MEKK2 PB1-MEK5 binding signal retest – biochemical, single concentration, multiplex bead flow cytometry, confirmation; shares compounds with MEKK3 PB1 HTS; Alexa488-MEK5 binding to MEKK2 mutant; percent response, % at 10 µM; 5,900 tested, 2% active; in the data active means percent response mostly above about 71%, no sharp cut-off; inactive means mostly below about 38%;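 further: higher means compound restores mutant binding toward wildtype level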
MEKK3-MEK5 inh – MEKK3 wild-type PB1 binding to MEK5, inhibitors, confirmation, biochemical, bead multiplex flow cytometry, single concentration, wildtype. shares compounds with MEKK3 PB1 HTS. Alexa488-MEK5 binding to MEKK3; active compounds read low. binding response (% of control), % at 10 µM. 5,900 tested, 1.8% active;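 active means binding response below 72% of control, or above a set upper limit, though filed actives all read lower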;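 further: 100% = DMSO only wells and 0% = binding blocked by excess unlabeled MEK5; lower values mean stronger disruption of MEK5 binding to MEKK3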
Starred values were filed as active, the others as inactive; i = inactive; . = no result shown; [ ] = remark or other dose.

SMILES	MEKK2 WT-MEK5	CHT PAM	CHT inh	MEKK2 mut-MEK5	MEKK3 PB1 HTS	Mot1-301 SUMO	MEKK2wt confirm	MEKK2mut confirm	MEKK3-MEK5 inh
O=S(=O)(Nc1cccnc1)c1cccs1	54	i	i	-24	41*[inhibitor]	-19	111	14	106
CC1CCC2C(=O)N(c3ccccc3OC(=O)c3ccccc3F)C(=O)C2C1 (centres undefined)	127	i	i	6	143*	-9	95	-5	101
CCc1nnc(NS(=O)(=O)c2ccc(NC(=O)c3ccccc3O)cc2)s1	105	i	i	6	103	12	.	.	.
CCCNS(=O)(=O)c1ccc(OCC(=O)N2CCOCC2)cc1	88	i	i	-5	69*[inhibitor]	76	99	-2	101
CCNC(=S)NC1CC2CCCC(C1)N2Cc1ccco1 (centres undefined)	91	i	i	-6	81*[inhibitor]	17	117	11	106
Cc1ccc(N2CCN(C3=NC(=O)/C(=C\c4cn[nH]c4-c4ccccc4)S3)CC2)cc1	103	i	i	0	135*	1	98	-1	98
COc1ccc(-c2csc(N(CCCN(C)C)C(=O)c3ccc(Br)cc3)n2)cc1	142*	i	i	11	110	232	135	16	103
CCCc1cc(C(=O)NNC(=S)Nc2cccc(C)c2)cs1	106	i	i	0	129*	24	102	-7	98
COc1ccc2[nH]cc(CCNS(=O)(=O)Cc3ccccc3)c2c1	88	i	i	-10	97	27	.	.	.
CN(C)S(=O)(=O)c1cccc(NC(=S)Nc2cc(Cl)cc(Cl)c2)c1	150*	i	i	10	111	-12	114	3	107
CCOC(=O)N/N=C/c1c(C)c(C(=O)c2ccc(F)cc2)n2ccccc12	67	i	i	-12	74*[inhibitor]	-10	105	-6	100
CCN(CC)c1cnn(C/C(=N\OC)c2ccc(Cl)cc2)c(=O)c1Br	104	i	i	3	104	4	.	.	.
O=C(NCCn1cccn1)c1ccc(OC2CCN(CCc3ccccc3)CC2)cc1	104	i	i	4	104	-13	.	.	.
COc1ccccc1-c1ccc(NC2CCCCC2)nn1	83	i	i	-8	81*[inhibitor]	26	103	3	103
COc1cccc(-c2nnc(NC(=O)Cc3cccs3)s2)c1	91	i	i	-7	83	-2	.	.	.
O=C(c1cccc(S(=O)(=O)NCc2ccccc2)c1)N1CCCC(C(F)(F)F)C1 (centres undefined)	.	i	i	.	.	6	.	.	.
CC(=O)c1cc(-c2ccccc2)n(CCC(=O)NC(C)(C)C)c1C	36*[inhibitor]	i	i	-22	25*[inhibitor]	5	101	-1	100
CCOC(=O)CC(=O)Nc1ccc(C)cc1	.	i	i	.	.	-12	.	.	.
O=C(CCN1CCOCC1)NNC(=O)Nc1cccc(C(F)(F)F)c1	101	i	i	2	102	1	.	.	.
Cc1cc(C)n(C(=O)N(c2ccccc2)c2ccccc2)n1	110	i	i	7	104	3	.	.	.
COc1cc2c(cc1NC(=O)c1ccc3c(c1)OCO3)oc1ccccc12	-5.0*[inhibitor]	i	i	-34	99	-8	95	-4	99
Brc1ccc(C2=Nn3cnnc3SC2)cc1	99	i	i	-1	94	408	.	.	.
c1cncc(CSc2nnc3ccc(-c4cccs4)nn23)c1	100	i	i	1	99	-24	.	.	.
O=C(O)C(=O)Nc1ccc(NC(=O)C(c2ccccc2)c2ccccc2)cc1	3.0*[inhibitor]	i	i	-51	2.0*[inhibitor]	0	99	4	103
O=C(Nc1ccccc1)c1cccc(S(=O)(=O)Nc2ccccn2)c1	91	i	i	-1	75*[inhibitor]	5	105	1	99
SMILES	MEKK2 WT-MEK5	CHT PAM	CHT inh	MEKK2 mut-MEK5	MEKK3 PB1 HTS	Mot1-301 SUMO	MEKK2wt confirm	MEKK2mut confirm	MEKK3-MEK5 inh
CCOc1ccc(NC(=O)Cc2ccc(S(=O)(=O)N3CCCCC3)cc2)cc1OCC	.	.	.	.	.	9	.	.	.
CC(c1ccccc1)C1OCC(C[N+]2(C)CCCCC2)O1 (centres undefined)	47*[inhibitor]	i	i	-18	43*[inhibitor]	10	105	7	105
CC12CN3CC(C)(CN(C1)C3c1ccccc1)C2O (centres undefined)	83	i	i	-13	98	-15	.	.	.
O=C(Cc1nc2ccccc2[nH]1)c1ccc(Cl)cc1	99	i	i	-2	104	139	.	.	.
c1ccc2c(-c3cn4ccccc4n3)c[nH]c2c1	63*[inhibitor]	i	i	2	100	-3	115	19	108
COCC(C)NC(=O)c1ccc2c(c1)S(=O)(=O)c1ccccc1C2=O (centres undefined)	94	i	i	-4	97	-5	.	.	.
COc1ccc(CCNC(=O)CSc2ccc(-c3ccccc3)nn2)cc1	104	i	i	0	131*	-9	99	-12	97
Cc1ccc(S(=O)(=O)NCCC(=O)NC2CCCCC2)cc1	.	.	.	.	.	-12	.	.	.
Cc1ccc(N/C(CSC(N)=O)=N/S(=O)(=O)c2ccccc2)cc1	116	i	i	4	125*	11	99	-2	105
CCOC(=O)CN1C2=NCCN2c2ccccc21	103	i	i	0	102	3	.	.	.
CC1CCCC(C)N1/N=C/c1ccc(N(C)C)cc1 (centres undefined)	94	i	i	-1	92	-28	.	.	.
